# In the supplement of paper PMC6279402:
# Counter-ions that a name gives are not always drawn. ± gives the standard deviation of the averaged measurements.
# System: A549
# Experiment: relative viability (normalised to negative control = 1, bortezomib = 0) (fraction); higher = less cytotoxic
# Conditions: inflammatory serum-free RHB-A with cytokines + LPS; 5 d + 24 h CellTiter-Blue; compound 300 nM; GSK126 pretreatment: 5 uM GSK126
row,SMILES,relative viability
1,CCS(=O)(=O)Nc1ccc2[nH]c(O)c(C(=Nc3ccc(CN4CCCCC4)cc3)c3ccccc3)c2c1 [Hesperadin],0.336 ± 0.019
2,Cc1ccc(C(=O)Nc2cccc(C(F)(F)F)c2)cc1Nc1nc(-c2cccnc2)nc2c1cnn2C,1.01 ± 0.13
3,"O=NN(CCCl)C(=O)NC1CCCCC1 [Lomustine, CCNU; Lomustine]",1.03 ± 0.11
4,Nc1nc2[nH]cnc2c(=S)[nH]1 [Thioguanine],0.917 ± 0.045
5,C#Cc1cccc(Nc2ncnc3cc(OCCOC)c(OCCO)cc23)c1 [OSI-420 (Desmethyl Erlotinib)],0.477 ± 0.047
6,COc1cc2nccc(Oc3ccc(NC(=O)Nc4cc(C)on4)c(Cl)c3)c2cc1OC [AV-951(Tivozanib)],1.1 ± 0.11
7,COc1cc(Nc2ncc3c(n2)-c2ccc(Cl)cc2C(c2c(F)cccc2OC)=NC3)ccc1C(=O)O,0.523 ± 0.11
8,CCC1=C[C@@H]2CN(C1)Cc1c([nH]c3ccccc13)[C@@](C(=O)OC)(c1cc3c(cc1OC)N(C)[C@H]1[C@@](O)(C(=O)OC)[C@H](OC(C)=O)[C@]4(CC)C=CCN5CC[C@]31[C@@H]54)C2 [Vinorelbine tartrate],0.376 ± 0.056
9,CNC(=O)c1ccc(C)c(-n2c(C)cc(OCc3ccc(F)cc3F)c(Br)c2=O)c1,1.29 ± 0.13
10,O=C(NC1CCNCC1)c1n[nH]cc1NC(=O)c1c(Cl)cccc1Cl,0.0464 ± 0.029
11,COc1cccc(-c2cc(=O)c3ccccc3o2)c1N,0.726 ± 0.19
12,Oc1ccc(-c2nc(-c3ccc(F)cc3)c(-c3ccncc3)[nH]2)cc1,1.36 ± 0.066
13,O=C(NOC[C@H](O)CO)c1ccc(F)c(F)c1Nc1ccc(I)cc1F,0.108 ± 0.017
14,O=c1cc(N2CCOCC2)oc2c(-c3ccccc3)cccc12,0.748 ± 0.15
15,COc1ccc(-c2cc3c(C)nc(N)nc3n(C3CCC(OCCO)CC3)c2=O)cn1 (configuration not stated),0.0912 ± 0.017
16,O=c1c(O)c(-c2ccc(O)c(O)c2)oc2cc(O)cc(O)c12 [QUERCETIN; Quercetin(Sophoretin); Quercetin dihydrate],0.961 ± 0.11
17,CC(C)(C)c1cnc(CSc2cnc(NC(=O)C3CCNCC3)s2)o1,-0.00432 ± 0.0019
18,CN(C)c1ccc(-c2nc3ncc(Cl)c(N4CCN(CC(=O)Nc5nccs5)CC4)c3[nH]2)cc1,1.1 ± 0.097
19,Clc1ccc(C2(c3ccc(-c4cn[nH]c4)cc3)CCNCC2)cc1,0.734 ± 0.044

row,SMILES,relative viability
1,Cc1ccc([N+](=O)[O-])cc1S(=O)(=O)N(C)/N=C/c1cnc2ccc(Br)cn12 [PIK-75 Hydrochloride],-0.00172 ± 0.0047
2,C=CC(=O)Nc1cccc(Oc2nc(Nc3ccc(N4CCN(C)CC4)cc3)ncc2Cl)c1,0.132 ± 0.07
3,O=C(CCCCCCC(=O)Nc1ccccc1)NO [Vorinostat; SAHA],0.891 ± 0.17
4,CNC(=O)c1cc(COc2nnc(Nc3ccc(Cl)cc3)c3ccoc23)ccn1 [Telatinib (BAY 57-9352)],0.967 ± 0.13
5,Nc1nc(N)c2nc(-c3cccc(O)c3)c(-c3cccc(O)c3)nc2n1,0.664 ± 0.14
6,Nc1ccn([C@@H]2O[C@H](CO)[C@@H](O)[C@@H]2O)c(=O)n1,0.668 ± 0.094
7,CNC(=O)c1cc(Oc2ccc(NC(=O)Nc3cc(C(C)(C)C)nn3-c3ccc4ncccc4c3)c(F)c2)ccn1 [DCC-2036 (Rebastinib)],1.48 ± 0.067
8,N#Cc1ccc(C(c2ccc(C#N)cc2)n2cncn2)cc1 [Letrozole],0.832 ± 0.063
9,Cc1ccc(NC(=O)c2cccc(N(C)C)c2)cc1NC(=O)c1ccc(O)cc1,1.19 ± 0.13
10,O=C(Nc1c[nH]nc1-c1nc2ccc(CN3CCOCC3)cc2[nH]1)NC1CC1,0.336 ± 0.034
11,Cn1cc(-c2ccc3nnc(Sc4ccc5ncccc5c4)n3n2)cn1,0.859 ± 0.033
12,Nc1ncnc2c1c(-c1cnc3[nH]ccc3c1)nn2C1CCCC1,0.494 ± 0.039
13,CCc1cccc(CC)c1NC(=O)N1Cc2[nH]nc(NC(=O)c3ccc(N4CCN(C)CC4)cc3)c2C1,0.701 ± 0.13
14,O=C1NC(=O)/C(=C/c2ccc3c(c2)OC(F)(F)O3)S1,1.01 ± 0.14
15,CC(C)(C)Cn1c(N)nc2ccc(-c3[nH]c(C(C)(C)C)nc3-c3ccc(F)cc3)nc21,1.25 ± 0.16
16,CN(C)Cc1cccc(N=C(c2ccccc2)c2c(O)[nH]c3cc(C(N)=O)ccc23)c1,1.08 ± 0.2
17,C#Cc1cccc(Nc2ncnc3cc(OCCOC)c(OCCOC)cc23)c1,0.448 ± 0.041
18,O=c1ncn2nc(Sc3ccc(F)cc3F)ccc2c1-c1c(Cl)cccc1Cl,1.12 ± 0.12
